KB-V1 cytotox = KB-V1 MDR subline cytotoxicity. KB-V1 MDR cells viability, CellTiter-Glo, 72 h. Potency, µM (top dose mostly 46.1 µM), actives largely listed as cytotoxic. 400,000 tested, 3.4% active; note: nearly all actives have a fitted effect of over 60% in size
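Following 72 h at 37 degrees C with compound, KB-V1 cell viability was read by CellTiter-Glo luminescence, medium being phenol-red-free DMEM plus 10% FBS; concentration-response parameters came from normalized, curve-fitted qHTS data.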
PINK1 expr mod = modulators of PINK1 expression. PINK1 immunofluorescence, high-content cytometry, 24 h. Potency, µM (doses to about 76.6 µM), actives largely listed as activators. 410,000 tested, 0.2% active. AID 624263; active = well fitted activation curve with a large enough effect; inconclusive = small, poorly fitted or top-dose-only effect; cell line not stated here; note: nearly all actives have a fitted effect of over 65% in size
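Measures PINK1 amount and localization on or inside mitochondria by immunofluorescence. Stable cells get compounds at 5 concentrations for 24 hours before fixation and staining; CCCP controls included.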
ALOX12 inh = inhibitors of human 12S-lipoxygenase ALOX12 | P18054 | purified 12hLO, xylenol orange hydroperoxide absorbance | Potency, µM (doses to about 108 µM), usual class: inhibitors | 580,000 tested, 1.1% active | AID 1671190
Target sequence (P18054 whole entry, looked up): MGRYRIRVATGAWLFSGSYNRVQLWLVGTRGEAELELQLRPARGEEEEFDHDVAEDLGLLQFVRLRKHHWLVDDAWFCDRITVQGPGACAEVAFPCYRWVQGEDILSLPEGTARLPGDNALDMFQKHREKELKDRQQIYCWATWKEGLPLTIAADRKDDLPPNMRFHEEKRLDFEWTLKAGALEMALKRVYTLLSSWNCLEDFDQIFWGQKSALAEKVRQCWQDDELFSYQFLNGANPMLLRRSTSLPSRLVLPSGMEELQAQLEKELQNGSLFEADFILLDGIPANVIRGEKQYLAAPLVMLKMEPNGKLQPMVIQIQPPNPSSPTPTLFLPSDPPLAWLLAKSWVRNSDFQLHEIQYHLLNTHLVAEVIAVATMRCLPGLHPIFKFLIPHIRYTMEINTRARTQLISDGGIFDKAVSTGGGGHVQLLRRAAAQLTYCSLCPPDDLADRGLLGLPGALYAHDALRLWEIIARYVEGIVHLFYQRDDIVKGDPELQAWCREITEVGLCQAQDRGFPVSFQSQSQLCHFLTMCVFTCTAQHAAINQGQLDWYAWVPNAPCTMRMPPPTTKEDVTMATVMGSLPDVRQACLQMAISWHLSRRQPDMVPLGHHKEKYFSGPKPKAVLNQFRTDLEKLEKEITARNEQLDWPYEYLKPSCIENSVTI
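Purified human 12hLO at 150 nM in 25 mM Hepes, 0.01% Triton X-100, pH 7.0, preincubated 15 min at room temperature with compound. Reaction started with 40 uM arachidonic acid, 30 min at room temperature. Hydroperoxide measured by Fe-xylenol orange, 573/405 nm absorbance ratio.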
MCF10A rereplic = induces DNA re-replication in MCF 10a normal breast cells; Potency, µM (top dose mostly 46.1 µM), actives largely listed as activators; AID 624296; MCF 10A DNA re-replication, Hoechst nuclear intensity, 48 h; 350,000 tested, 2.9% active; note: nearly all actives have a fitted effect of over 50% in size
KB-3-1 cytotox = KB-3-1 parental cell cytotoxicity; KB-3-1 viability, CellTiter-Glo ATP luminescence, 72 h; 400,000 tested, 1.4% active; Potency, µM (doses to about 46.1 µM), usual class: cytotoxic; AID 1347075; note: nearly all actives have a fitted effect of over 60% in size
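Parental KB-3-1 adenocarcinoma cells in phenol-red-free DMEM with 10% FBS were pin-treated with compounds at several concentrations, incubated 72 h at 37 °C, and viability read by CellTiter-Glo luminescence; concentration-effect curves were fitted after normalization.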
SW480 rerep = DNA re-replication induction in SW480 cells | SW480 DNA re-replication, Hoechst DNA content imaging, 48 h | 340,000 tested, 1.8% active | AID 624297 | Potency, µM (doses to about 46.1 µM), hits mostly activators; note: nearly all actives have a fitted effect of over 55% in size
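Cells (250 per well) received 23 nL compound or DMSO by pin tool and were kept 48 hr at 37 C, 5% CO2. Nuclei were then stained with Hoechst for 40 min and scanned for DNA content.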
Of the large screens only hits and unclear results are named; the others gave an inactive call; ! = a repeat was not active. Compounds with a hit are over-represented: about 5.8% of the library has one in this group of screens. Unless noted, calls come from the whole dose curve; as a rule, active = well fitted curve in the direction sought with a large enough effect; inconclusive = small, poorly fitted or top-dose-only effect, or another doubt; inactive = no such curve, though single readings can be large; an effect the other way counts as inactive or inconclusive.

CC(O)C(=O)Nc1ccc(C(F)(F)F)cc1 (centres undefined)	none (no result: KB-V1 cytotox, PINK1 expr mod, MCF10A rereplic, KB-3-1 cytotox, SW480 rerep)
COc1cc(OC)c2c(-c3cccc(-c4sccc4C(C)=O)c3)cc(=O)oc2c1	KB-V1 cytotox 2.6µM, MCF10A rereplic 0.65µM, KB-3-1 cytotox 2.9µM, SW480 rerep 6.5µM
COc1ccc(NC(=O)Cn2cc(S(=O)(=O)Cc3ccc(F)cc3)c3ccccc32)cc1OC	ALOX12 inh 50µM (no result: MCF10A rereplic, SW480 rerep)
COCCCn1c(SCc2nnc(-c3ccc(OC)c(OC)c3)o2)nc2ccccc2c1=O	KB-V1 cytotox inconclusive
CCOC(=O)c1ccc(NC(=O)Nc2nncs2)cc1	KB-V1 cytotox 0.326µM, PINK1 expr mod inconclusive, KB-3-1 cytotox inconclusive (no result: MCF10A rereplic, SW480 rerep)
C=CCn1c(C)cc(C(=O)COc2ncnc3ccc(Br)cc23)c1C	none (no result: KB-V1 cytotox, PINK1 expr mod, MCF10A rereplic, KB-3-1 cytotox, SW480 rerep)
CN(C)Cc1c(O)ccc2c(=O)c(-c3ccc(Cl)cc3)coc12	ALOX12 inh inconclusive, SW480 rerep inconclusive
CC(C)(N)C(=O)N1CCCC(N2CCN(c3cccc(Cl)c3)CC2)C1 (centres undefined)	none (no result: KB-V1 cytotox, PINK1 expr mod, MCF10A rereplic, KB-3-1 cytotox, SW480 rerep)
Cc1ccccc1-c1ccc(Nc2ccc(N3CCOCC3)cc2)nn1	KB-V1 cytotox 21µM (no result: ALOX12 inh)
CCOc1cc(/C=C\c2nc(O)c([N+](=O)[O-])c(=O)[nH]2)ccc1OC(C)C	KB-V1 cytotox inconclusive
COc1ccc(C(=O)/C=C/C(=O)N(CC(=O)NC2CCCCC2)Cc2ccccc2)c(O)c1	MCF10A rereplic inconclusive, KB-3-1 cytotox inconclusive, SW480 rerep 6.51µM
CC1CCN(Cc2c(O)ccc3c(=O)c(-c4nc5ccccc5s4)c(N)oc23)CC1	KB-V1 cytotox inconclusive
O=C(NCC(=O)N1CCN(S(=O)(=O)c2c(Cl)cccc2Cl)CC1)NCc1ccccc1	none (no result: KB-V1 cytotox, PINK1 expr mod, MCF10A rereplic, KB-3-1 cytotox, SW480 rerep)
COc1ccc(-c2n[nH]c(C)c2-c2cnn(-c3ccccc3)c2)c(O)c1C	KB-V1 cytotox inconclusive, MCF10A rereplic inconclusive, KB-3-1 cytotox inconclusive, SW480 rerep 15µM
Cc1ccc(Nc2nc(NCC3CCCO3)nc(N)c2[N+](=O)[O-])cc1 (centres undefined)	KB-V1 cytotox 20.6µM
CC(C)CN(Cc1ccc(F)cc1)Cc1cc(=O)n2c3c(sc2n1)CCCC3	none (no result: KB-V1 cytotox, PINK1 expr mod, MCF10A rereplic, KB-3-1 cytotox, SW480 rerep)
COc1ccccc1CNC[C@H]1Cn2c(-c3ccccc3)cnc2CO1	none (no result: KB-V1 cytotox, PINK1 expr mod, MCF10A rereplic, KB-3-1 cytotox, SW480 rerep)
CCN1CCN(c2oc(/C=C/c3ccccc3)nc2C#N)CC1	MCF10A rereplic 23µM, SW480 rerep inconclusive
O=C(Cn1cc(S(=O)(=O)Cc2ccccc2)c2ccccc21)Nc1ccccc1	KB-V1 cytotox 18µM (no result: ALOX12 inh)
Cn1ncc(Cl)c1C(=O)NCc1ccc(Cl)cc1	KB-V1 cytotox 3.66µM, KB-3-1 cytotox inconclusive, SW480 rerep inconclusive
CC(C)c1ccc(C(N)=O)cc1	none (no result: KB-V1 cytotox, PINK1 expr mod, MCF10A rereplic, KB-3-1 cytotox, SW480 rerep)
Cc1ccccc1NC(=O)CSC1=Nc2ccccc2C2CC=NN12 (centres undefined)	none (no result: KB-V1 cytotox, PINK1 expr mod, MCF10A rereplic, KB-3-1 cytotox, SW480 rerep)
Clc1ccc(CSc2cc(-c3ccccc3)c3ccccc3n2)cc1	none (no result: KB-V1 cytotox, PINK1 expr mod, MCF10A rereplic, KB-3-1 cytotox, SW480 rerep)
COc1ccc(NC(=O)C2(C)Cc3c(-c4ccc5c(c4)OCO5)ccnc3O2)cn1 (centres undefined)	KB-V1 cytotox 11.6µM, KB-3-1 cytotox 5.8µM (no result: MCF10A rereplic, SW480 rerep)
COc1cc(OC)c2c(-c3cccc(-c4ccc(NC(C)=O)cc4)c3)cc(=O)oc2c1	MCF10A rereplic inconclusive, SW480 rerep 9.2µM
CCOC(=O)C1=C(CNCc2ccccc2Cl)NC(=O)NC1c1cc(C)ccc1C (centres undefined)	none (no result: KB-V1 cytotox, PINK1 expr mod, MCF10A rereplic, KB-3-1 cytotox, SW480 rerep)
Cc1nc(NC(C)c2ccccc2)c2c3c(sc2n1)CCC3 (centres undefined)	MCF10A rereplic 10µM, KB-3-1 cytotox inconclusive, SW480 rerep inconclusive (no result: ALOX12 inh)
CC(=O)C1=C(C)N(Cc2ccco2)C(=O)C1(NC(=O)C1CCCCC1)C(F)(F)F (centres undefined)	KB-V1 cytotox 18.4µM
Fc1ccc(C2CC(c3cccs3)=NN2c2ccccc2)cc1 (centres undefined)	ALOX12 inh inconclusive, MCF10A rereplic 3.55µM, SW480 rerep inconclusive
CC1=C(C(=O)Nc2ccc(C)cn2)C(c2cccc(Oc3ccccc3)c2)C2=C(CCCC2=O)N1 (centres undefined)	none (no result: KB-V1 cytotox, PINK1 expr mod, MCF10A rereplic, KB-3-1 cytotox, SW480 rerep)
CN(C)c1ccc(C(=S)Nc2ccccc2)cc1	SW480 rerep inconclusive
O=C(O)CC(c1ccncc1)c1c[nH]c2ccccc12 (centres undefined)	ALOX12 inh 3.5µM (no result: KB-V1 cytotox, PINK1 expr mod, MCF10A rereplic, KB-3-1 cytotox, SW480 rerep)
FC(F)(F)c1cccc(CSc2nc(-c3ccccc3)c3ccccc3n2)c1	none (no result: KB-V1 cytotox, PINK1 expr mod, MCF10A rereplic, KB-3-1 cytotox, SW480 rerep)
CC1(C)NC(=O)N(CCCOc2ccc(Br)cc2Cl)C1=O	KB-V1 cytotox inconclusive
COc1ccccc1N1CCN(c2ccc([N+](=O)[O-])cc2Cl)CC1	KB-V1 cytotox 5.8µM, MCF10A rereplic 7.3µM, KB-3-1 cytotox 16µM, SW480 rerep 18µM
CCC1CCc2sc(C(=O)NC3CC3)cc2C1 (centres undefined)	none (no result: KB-V1 cytotox, PINK1 expr mod, MCF10A rereplic, KB-3-1 cytotox, SW480 rerep)
CSc1ccc(/C=C2\CS(=O)(=O)c3c(F)cccc3C2=O)cc1	none (no result: KB-V1 cytotox, PINK1 expr mod, MCF10A rereplic, KB-3-1 cytotox, SW480 rerep)
COc1ccc(C(=O)Nc2c(N3CCCC3)c3ccccc3oc2=O)cc1	none (no result: KB-V1 cytotox, PINK1 expr mod, MCF10A rereplic, KB-3-1 cytotox, SW480 rerep)
CCOc1ccc(C(=O)OCC(=O)NCC(F)(F)F)cc1	none (no result: KB-V1 cytotox, PINK1 expr mod, MCF10A rereplic, KB-3-1 cytotox, SW480 rerep)
